We go through 35 compounds from ChEMBL document CHEMBL3433997, “St. Jude Leishmania screening dataset” (2016).

What all share (format): functional
Experiment [1] concerns the target Solute carrier family 2, facilitated glucose transporter member 1 (Homo sapiens) (UniProt P11166). The experiment in a line: ST_JUDE_LEISH: Cytotoxicity at 2uM final concentration against transgenic Leishmania Mexicana promastigotes LmGLUT1 that are glucose transport deficient and complemented with the human glucose transporter GLUT1. Activity is measured by DNA content using SYBR green in vitro.

For experiment [2], the target named is Hexose transporter 1 (Plasmodium falciparum) (UniProt O97467). As to the kind of experiment: ST_JUDE_LEISH: Cytotoxicity at 2uM final concentration against transgenic Leishmania Mexicana promastigotes LmPfHT that are glucose transport deficient and complemented with the Plasmodium falciparum hexose transporter. Activity is measured by DNA content using SYBR green in vitro.

Experiment [3] deals with Glucose transporter (Leishmania mexicana) (UniProt O61059). The experiment in a line: ST_JUDE_LEISH: Cytotoxicity at 2uM final concentration against transgenic Leishmania Mexicana promastigotes LmGT2 that are glucose transport deficient and complemented with the L. Mexicana glucose transporter 2. Activity is measured by DNA content using SYBR green in vitro.

Solute carrier family 2, facilitated glucose transporter member 1 (Homo sapiens), sequence (P11166 whole entry): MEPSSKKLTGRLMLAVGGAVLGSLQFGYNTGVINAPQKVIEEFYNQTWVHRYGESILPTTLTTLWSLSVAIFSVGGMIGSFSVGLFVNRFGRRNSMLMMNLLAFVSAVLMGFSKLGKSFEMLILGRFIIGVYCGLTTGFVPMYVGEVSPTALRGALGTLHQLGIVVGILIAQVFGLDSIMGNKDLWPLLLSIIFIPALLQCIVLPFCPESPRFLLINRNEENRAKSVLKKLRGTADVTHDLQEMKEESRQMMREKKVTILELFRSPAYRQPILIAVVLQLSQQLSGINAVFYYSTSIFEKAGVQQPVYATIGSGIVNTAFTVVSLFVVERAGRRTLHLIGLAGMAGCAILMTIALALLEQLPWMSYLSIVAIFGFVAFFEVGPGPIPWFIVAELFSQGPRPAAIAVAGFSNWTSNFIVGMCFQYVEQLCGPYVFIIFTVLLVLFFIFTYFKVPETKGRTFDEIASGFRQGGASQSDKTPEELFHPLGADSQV

Broadly, the inhibition is the drop in the measured response relative to a control, in per cent. For `O=C(NCCNc1ccnc(Nc2ccc(F)cc2)n1)Nc1ccc2c(c1)OCO2`, the inhibition in experiment [1] amounted to 1.78%; in experiment [2], 0.82%; in experiment [3], 0.6%.
As to `N=C(N)NC(=O)Nc1cc(Cl)c(Cl)c(C(F)(F)F)c1`, the results for the inhibition in experiment [1], in experiment [2] and in experiment [3] were 2.87%, 3.46% and 1.58%, respectively.
On to `CN(C)C(CNC(=O)c1cc(-c2ccncc2)c(-c2cc3ccccc3[nH]2)o1)c1ccccc1` (stereo not given), for which the inhibition was determined as 3.53% in experiment [1], 2.32% in experiment [2] and 2.06% in experiment [3].
On to `COc1ccc(C(=O)Nc2cc(Br)c3c(c2)CNCC3)cc1Br`, for which the inhibition in experiment [1] turned out to be 2.73%; in experiment [2] it was 3.54%; in experiment [3], 1.69%.
`CC(C)COc1ccc(Cl)cc1Cc1nc(-c2nc3ccc(CN4CCN(C)CC4)cc3[nH]2)co1`: the figures for the inhibition in experiment [1], in experiment [2] and in experiment [3] were 8.24%, 7.62% and 7.58%, respectively.
The like results for `Cc1cc(F)ccc1-c1nc(NCC(O)CNCCc2ccccc2)nc2c1ccc(=O)n2-c1c(F)cccc1F` (stereo not given) were, in that order, 5.26%, 4.59% and 6.47%.
As to `Cc1ccc(S(=O)(=O)NC2=NC(=N)N(OCc3ccc(Cl)c(Cl)c3)C(C)(C)N2)cc1`, the results for the inhibition in experiment [1], in experiment [2] and in experiment [3] were 12.6%, 13.6% and 13.9%, respectively.
As for `Cc1cc(N[C@@H](CC(C)C)C(=O)NC2CCCC2)nc(NCCc2ccc(F)cc2)n1`, the inhibition in experiment [1] was 3.05%; in experiment [2], 1.34%; in experiment [3], 0.03%.
The like results for `COc1ccc(C2CC(c3ccccc3O)=NN2C(=O)c2ccco2)cc1OC` (stereo not given) were, in that order, 0.86%, 1.48% and -2.92%.
Take `Nc1c2c(nc3ccc(NC(=O)CCCCCCc4ccccc4)cc13)CCCC2`: the inhibition in experiment [1] is -2.4%; in experiment [2], -2.24%; in experiment [3] it was -3.57%.
`Cc1cc2c(NC(=O)NC3CCN(CCc4ccccc4Cl)CC3)cccc2cn1`: the inhibition in experiment [1] was found to be 2.51%; in experiment [2], 1.74%; in experiment [3] it was 1.68%.
`COc1ccc(-c2ccc(NC(=O)c3ccc(F)cc3)cc2)cc1CNC(C)C`: the inhibition in experiment [1] came out at 0.84%; in experiment [2], 1.24%; in experiment [3], 4.68%.
Regarding `COc1ccccc1N1CCN(c2cccc(F)c2C#N)CC1`, the inhibition in experiment [1] stood at 8.24%; in experiment [2], 6.93%; in experiment [3], 6.12%.
Take `CC(C)(C)CC(=O)Nc1ccc(Nc2cc(-c3ccncc3)cc3ncc(C(N)=O)cc23)cc1`: the inhibition in experiment [1] is -0.38%; in experiment [2], 1.53%; in experiment [3] it was 1.26%.
`CC(C)(C)Oc1ccc(C[C@@H]2NC3(C(=O)N(Cc4ccc(Cl)c(Cl)c4)c4ccccc43)C3C(=O)N(c4ccc(Br)cc4)C(=O)C32)cc1` (stereo not given in full): the inhibition in experiment [1] was determined as 4.6%; in experiment [2], 4.73%; in experiment [3], 2.5%.
In the same order, the values of `CCCC(C)n1ccc2c3c(N)nc(N)nc3ccc21` (stereo not given) are 47.3%, 56.9% and 29.7%.
As for `CCC(CO)NCC(O)Cn1c2ccc(Cl)cc2c2cc(Cl)ccc21` (stereo not given), the inhibition in experiment [1] came to 4.65%; in experiment [2], 5.96%; in experiment [3], 2.18%.
On to `COCCNCc1ccc(-c2ccc3c(Nc4ccc(Cl)cc4F)ccnc3c2)o1`, for which the values for the inhibition in experiment [1], in experiment [2] and in experiment [3] were 2.75%, 2.3% and 4.33%, respectively.
As to `CC(=O)Nc1ccc(C2NC(=O)NC(c3ccccc3)=C2c2nc3ccccc3s2)cc1` (stereo not given), the inhibition in experiment [1] came out at 3.15%; in experiment [2], 0.83%; in experiment [3], 2.69%.
As for `COc1nc2c(CCN3CC[C@H](NCc4cc(C#N)c5c(c4)OCCO5)[C@H](O)C3)ccnc2cc1F`, the inhibition in experiment [1] amounted to 14.4%; in experiment [2], 18%; in experiment [3] it was 3.29%.
`O=C(Nc1ccccc1F)NC1CCN(c2ccnc(Nc3ccc(F)cc3)n2)C1` (stereo not given): the inhibition stood at 0.46% in experiment [1], 0.72% in experiment [2] and 0.81% in experiment [3].
As for `c1cncc(CN2CCCN(c3ccc4c(c3)CCN(Cc3ccc(-c5ncc[nH]5)cc3)CC4)CC2)c1`, the values for the inhibition in experiment [1], in experiment [2] and in experiment [3] were 1.93%, 2.7% and 2.25%, respectively.
Consider `COc1cc2c(cc1OCCN1CCC(N3CCCCC3)CC1)N(C(=O)/C=C/c1ccccc1OC(F)(F)F)CC2`, for which the figures for the inhibition in experiment [1], in experiment [2] and in experiment [3] were 2.32%, 5.04% and 3.58%, respectively.
The like results for `N=C(N)c1cc(Br)cc(NC(=O)Nc2cc(Br)cc(C(=N)N)c2)c1` were, in that order, 2.46%, 2.44% and 3.14%.
In the case of `CCn1c(Sc2ccc([N+](=O)[O-])c(C#N)c2)nnc1-c1cccc(Cl)c1`, the inhibition in experiment [1] was 1.53%; in experiment [2] it was 0.29%; in experiment [3], -1.08%.
Take `COc1ccc2nccc([C@@H](O)CN3CCC(NC(=O)C(c4ccccc4C)N4CCC(Cc5ccccc5)CC4)CC3)c2c1` (stereo not given in full): the inhibition in experiment [1] is 1.73%; in experiment [2], 1.16%; in experiment [3] it was 2.38%.
In the same order, the values of `N#Cc1ccc2c(c1)CCN(CCC1CCC(NC(=O)/C=C/c3c[nH]c4ccc(F)cc34)CC1)CC2` (stereo not given) are 0.97%, 3.57% and 2.6%.
`Cc1ccc2c(OCCN3CCC(Cc4cc5c(cc4F)OCC(=O)N5)CC3)cc(F)cc2n1`: the inhibition in experiment [1] stood at 5.35%; in experiment [2], 4.63%; in experiment [3], 3.85%.
The like results for `Fc1ccc2[nH]c(-c3cccc(-c4cccc(CN5CCN(c6cnccn6)CC5)c4)c3)nc2c1` were, in that order, 7.08%, 5.74% and 4.27%.
For the compound `COc1cc(Br)ccc1N1CCN(CCCCNC(=O)c2ccc(NC(=O)c3ccc(Cl)cc3)cc2)CC1`, the values for the inhibition in experiment [1], in experiment [2] and in experiment [3] were 2.1%, 2.33% and 1.5%, respectively.
The like results for `CNCCNc1nccc(N2CCc3ncnc(Nc4ccc(OCc5cccc(F)c5)c(Cl)c4)c3C2)n1` were, in that order, 3.85%, 5% and 2.3%.
For `Cc1csc2nc(C(C)c3ccc(NC(=O)c4cccs4)cc3)oc(=O)c12` (stereo not given), the inhibition was 1.03% in experiment [1], -0.57% in experiment [2] and -0.38% in experiment [3].
For the compound `CC(C)(C)c1cc(C(=O)N2CCN(c3cnccn3)CC2)n(Cc2ccccc2)n1`, the values for the inhibition in experiment [1], in experiment [2] and in experiment [3] were 4.57%, 4.68% and 4.9%, respectively.
With `CC(C)(C)c1ccc(CN(C[C@@H](O)CNS(=O)(=O)c2cc(Cl)cc(Cl)c2)C(C)(C)C)cc1`, the values for the inhibition in experiment [1], in experiment [2] and in experiment [3] were 0.82%, 0.36% and -0.02%, respectively.
For `Cc1ccc2nc3c(cc(C(=O)NCc4ccccc4)c(=N)n3CCCn3ccnc3)c(=O)n2c1`, the inhibition turned out to be 10.5% in experiment [1], 12.5% in experiment [2] and 12.2% in experiment [3].
